UHRF1 binding: UHRF1 methylated DNA binding inhibitors, primary screen, counter-screen for MBD2 inhibitor project, biochemical, TR-FRET, human UHRF1, single concentration. 370,000 compounds, 0.75% hits. UHRF1 binding to methylated oligo. E3 ubiquitin-protein ligase UHRF1 (Homo sapiens), Q96T88. inhibition, % at 4.4 µM; in the data active = inhibition above about 21%;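 also: UHRF1 SRA domain binding a hemimethylated CpG hairpin DNA probe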
PRMT1 inh: PRMT1 methyltransferase inhibitors, primary screen, biochemical, fluorescence polarization; inhibition, % at 2.79 µM; Protein arginine N-methyltransferase 1 (Homo sapiens), Q99873; AID 652257, 2013; recombinant PRMT1, activity-based probe fluorescence polarization; 370,000 compounds, 1.3% hits;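 active = inhibition above about 21% made by adding two undisclosed values, limit read from the data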
Target sequence (Q99873 whole entry, looked up): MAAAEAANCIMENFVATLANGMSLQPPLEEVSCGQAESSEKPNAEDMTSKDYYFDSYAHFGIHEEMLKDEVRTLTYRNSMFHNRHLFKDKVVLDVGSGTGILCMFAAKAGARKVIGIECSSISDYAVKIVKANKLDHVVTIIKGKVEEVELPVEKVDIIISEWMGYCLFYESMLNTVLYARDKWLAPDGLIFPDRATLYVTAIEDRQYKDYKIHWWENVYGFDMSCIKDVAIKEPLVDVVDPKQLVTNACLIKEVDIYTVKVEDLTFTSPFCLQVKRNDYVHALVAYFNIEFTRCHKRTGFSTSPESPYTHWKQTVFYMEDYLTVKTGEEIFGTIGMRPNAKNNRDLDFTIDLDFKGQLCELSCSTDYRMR
LEDGF integ inh: blockers of LEDGF/p75-dependent integrase strand transfer – biochemical, TR-FRET, high throughput, primary screen; inhibition, % at 3.7 µM; HIV-1 integrase (with human LEDGF/p75); TR-FRET IN-LEDGF/p75 DNA integration, Eu/Cy5; 370,000 compounds, 0.64% hits;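 active = inhibition above the screen-wide mean plus 3 SD, cut at about 13% in these data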;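 also: signal is the Cy5 over europium emission ratio at 671 and 618 nm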
MBD2 DNA inh: inhibitors of MBD2 binding to methylated DNA, primary screen, biochemical, TR-FRET, DNA-binding domain, human | MBD2 binding to methylated oligonucleotide | inhibition, % at 4.4 µM | Methyl-CpG-binding domain protein 2 (Homo sapiens), Q9UBB5 | 370,000 compounds, 0.31% hits | AID 686964, 2013; in the data active = inhibition above about 13%
IN multimer up: HIV-1 IN multimer formation enhancers, counter-screen for LEDGF/p75 integration inhibitor project, biochemical, TR-FRET; activation, % at 7.7 µM; 2,000 compounds, 17% hits; TR-FRET HIV-1 integrase multimerization; AID 1053131, 2014; shares compounds with LEDGF integ inh; in the data active = activation above about 8.9%
TRFRET interf: TR-FRET optical interference artefacts, confirmation, artefact control for LEDGF/p75-dependent integration inhibitor project, biochemical, HIV-1 IN multimerization. shares compounds with LEDGF integ inh. TR-FRET optical interference counterscreen. inhibition, % at 7.7 µM. 2,000 tested, under 10 active. AID 1053135, 2014;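 active = inhibition above the mean over all tested compounds plus 3 SD, which no compound reached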
IN-LEDGF confirm: inhibitors of HIV-1 IN-LEDGF/p75 DNA integration, confirmation, biochemical, TR-FRET. shares compounds with LEDGF integ inh. TR-FRET LEDGF/p75-dependent HIV-1 integration. inhibition, % at 3.7 µM. 2,000 compounds, 36% hits. AID 1053136, 2014; in the data active = inhibition above about 14%
Each line names hits and unclear results; the compound was inactive in the other large screens (follow-up assays come after a bar, where shown). A selection: hits, their analogues and other compounds. The true share with any hit is near 2.5%.

O=C(Cn1c(=O)sc2ccccc21)NCc1ccccn1	LEDGF integ inh 19 | IN multimer up inactive | TRFRET interf inactive | IN-LEDGF confirm inactive
CCCC1CCC2(CCCN2CCOC(=O)Nc2cccc(Cl)c2)CC1 (configuration not stated)	none
C[n+]1cccc2c(Br)ccc([O-])c21	LEDGF integ inh 45 | IN multimer up inactive | TRFRET interf inactive | IN-LEDGF confirm 61
CN(C)NC(=S)NC(=O)C12CC3CC(CC(C3)C1)C2	none
O=C(O)CC(CCc1ccccc1)OC1OC(CO)C(O)C(O)C1O (configuration not stated)	LEDGF integ inh 85 | IN multimer up 87 | TRFRET interf inactive | IN-LEDGF confirm 92
CNC[C@H](O)c1ccc(O)c(O)c1	LEDGF integ inh 18 | IN multimer up inactive | TRFRET interf inactive | IN-LEDGF confirm inactive
CCC(=O)Nc1cccc(NC(=O)c2ccccc2Cl)c1	LEDGF integ inh 56 | IN multimer up inactive | TRFRET interf inactive | IN-LEDGF confirm inactive
O=C(OCc1cn(Cc2c(F)cccc2F)nn1)N1CCCC1	none
COc1ccc2c(c1)NC(=O)[C@@]2(CCN1C(=O)c2ccccc2C1=O)c1[nH]c2ccccc2c1CCN1C(=O)c2ccccc2C1=O	none
C=CCN(CC=C)C(=S)NC(=O)c1ccc(C)c(Br)c1	LEDGF integ inh 25 | IN multimer up inactive | TRFRET interf inactive | IN-LEDGF confirm 33
Cc1ccc(Nc2c([N+](=O)[O-])c(=O)oc3ccccc23)cc1C	LEDGF integ inh 14 | IN multimer up inactive | TRFRET interf inactive | IN-LEDGF confirm inactive
COc1ccc(C(C)=O)c2c(O)cccc12	none
CCC(COC)Oc1cc(NCc2ccccc2)c2ncn(C(C)C)c2c1 (configuration not stated)	LEDGF integ inh 27 | IN multimer up inactive | TRFRET interf inactive | IN-LEDGF confirm 30
Cc1ccccc1NC(=O)c1cc(S(=O)(=O)N2CCCCC2)ccc1N1CCOCC1	none
O=C1c2cccc3c(N4CCCCC4)ccc(c23)C(=O)N1c1ccccn1	none
CCC(=O)[C@@]1(C)[C@H](C)C[C@H]2[C@@H]3CCC4=CC(=O)C=C[C@]4(C)[C@H]3[C@@H](O)C[C@@]21C	none
CCOC(=O)c1c(-n2cnnn2)sc2c1CCCC2	none
O=C(Cc1cccs1)N/N=C/C=C/c1ccco1	LEDGF integ inh 17 | IN multimer up inactive | TRFRET interf inactive | IN-LEDGF confirm 31
O=c1[nH]c(Nc2ccccc2Cl)cc2ccccc12	LEDGF integ inh 30.0 | IN multimer up inactive | TRFRET interf inactive | IN-LEDGF confirm 29.6
COc1cccc(-c2cccc(NC(=O)C3CCN(Cc4ccon4)CC3)c2)c1	none
CCc1cnc(Nc2nc(C(N)Cc3ccc(Cl)cc3)cs2)nc1 (configuration not stated)	none
COc1ccc2c(c1)sc(N)[n+]2Cc1cc(C)cc2cccnc12	none
CC1=CN2C(=N)/C(=C/c3ccc([N+](=O)[O-])o3)C(=O)N=C2S1	LEDGF integ inh 18 | IN multimer up inactive | TRFRET interf inactive | IN-LEDGF confirm 17
CCOC(=O)c1c(N)n(CCOC(=O)c2cccs2)c2nc3ccccc3nc12	LEDGF integ inh 32.5 | IN multimer up inactive | TRFRET interf inactive | IN-LEDGF confirm inactive
COCCN(CCOC)Cc1c(O)ccc2c1O/C(=C\c1ccc(C)o1)C2=O	LEDGF integ inh 40 | IN multimer up 13 | TRFRET interf inactive | IN-LEDGF confirm 14
CCc1ccc(NC(=O)C(C)n2nc(C)c([N+](=O)[O-])c2C)cc1 (configuration not stated)	none
CN(C(=O)COC(=O)c1cc([N+](=O)[O-])ccc1N1CCOCC1)C1CCCCC1	none
O=C1C=C(O)CC(c2ccco2)C1 (configuration not stated)	UHRF1 binding 36, LEDGF integ inh 38 | IN multimer up inactive | TRFRET interf inactive | IN-LEDGF confirm 21
CCc1ccccc1NC(=O)CC(=O)Nc1ccccc1CC	none
O=C1OC(/C=C/c2ccc(Cl)cc2)=NC/1=C/c1ccco1	LEDGF integ inh 17 | IN multimer up inactive | TRFRET interf inactive | IN-LEDGF confirm inactive
NC(=O)c1sc2nc(-c3cccnc3)ccc2c1N	none
Cc1c(-c2ccc(F)cc2)nc(N)c(C#N)c1-c1ccco1	none
CCC(CO)Oc1cc(NC(=O)c2ccc(N)cc2)c2ncn(C(C)C)c2c1 (configuration not stated)	LEDGF integ inh 14 | IN multimer up inactive | TRFRET interf inactive | IN-LEDGF confirm 25
CCCCn1c(NC(=O)c2ccccc2)nc2ccccc21	LEDGF integ inh 26 | IN multimer up inactive | TRFRET interf inactive | IN-LEDGF confirm 25
CC(C)CCNC(=O)C(c1ccc(O)cc1)N(Cc1ccco1)C(=O)CCC(=O)Nc1nccs1 (configuration not stated)	none
Nc1ccc(N(CCO)CCO)cc1	LEDGF integ inh 24 | IN multimer up 12 | TRFRET interf inactive | IN-LEDGF confirm 28
O=C(Nc1nccs1)c1ccc(S(=O)(=O)N2CCCCC2)cc1	LEDGF integ inh 15 | IN multimer up inactive | TRFRET interf inactive | IN-LEDGF confirm inactive
COc1ccccc1N(/N=C1\Sc2ccccc2C1=O)C(C)=O	LEDGF integ inh 17 | IN multimer up inactive | TRFRET interf inactive | IN-LEDGF confirm 23
CC(C)NCC(O)c1ccc(O)c(O)c1 (configuration not stated)	none
CCOc1ccccc1NC(=O)CN1CCC(NC(=O)c2ccccc2C)CC1	LEDGF integ inh 21 | IN multimer up inactive | TRFRET interf inactive | IN-LEDGF confirm inactive
CC(C)(C)n1nnnc1C1c2ccccc2C(=O)N1CCc1c[nH]c2ccccc12 (configuration not stated)	none
COc1cccc(C2C(C#N)=C(N)Oc3cc(N)ccc32)c1OC (configuration not stated)	LEDGF integ inh 14.8 | IN multimer up inactive | TRFRET interf inactive | IN-LEDGF confirm inactive

Screening data deposited in PubChem BioAssay by The Scripps Research Institute Molecular Screening Center.
